In PubChem BioAssay:
Active and inactive are the calls of the source.

Assays:
[1] = compounds binding Alexa647 anti-His antibody – biochemical, small-molecule microarray, 635 nm fluorescence, artefact control for SMM control protein annotation, primary screen (AID 1128); details: higher = more signal;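 also: score merges feature fluorescence with signal-to-noise for each printed compound spot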
[2] = system: Human papillomavirus type 1a E7 protein (residues 1-88); assay: HPV1a E7 small-molecule binders, primary screen, biochemical, small-molecule microarray, residues 1-88, 635 nm (AID 1129); details: small-molecule microarray binding, fluorescence 635 nm; higher = more signal
[3] = molecular target: Focal adhesion kinase 1 (Homo sapiens) (UniProt Q05397); assay: PTK2 protein binding on printed compound slides – biochemical, small-molecule microarray, 635/667 nm fluorescence, BSA, DTT, primary screen (AID 1130); details: 635 nm fluorescence, higher = more signal;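 also: composite of spot emission at 667 nm and signal to noise over triplicate slides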
Sequence of Focal adhesion kinase 1 (Homo sapiens) (Q05397 whole entry, looked up): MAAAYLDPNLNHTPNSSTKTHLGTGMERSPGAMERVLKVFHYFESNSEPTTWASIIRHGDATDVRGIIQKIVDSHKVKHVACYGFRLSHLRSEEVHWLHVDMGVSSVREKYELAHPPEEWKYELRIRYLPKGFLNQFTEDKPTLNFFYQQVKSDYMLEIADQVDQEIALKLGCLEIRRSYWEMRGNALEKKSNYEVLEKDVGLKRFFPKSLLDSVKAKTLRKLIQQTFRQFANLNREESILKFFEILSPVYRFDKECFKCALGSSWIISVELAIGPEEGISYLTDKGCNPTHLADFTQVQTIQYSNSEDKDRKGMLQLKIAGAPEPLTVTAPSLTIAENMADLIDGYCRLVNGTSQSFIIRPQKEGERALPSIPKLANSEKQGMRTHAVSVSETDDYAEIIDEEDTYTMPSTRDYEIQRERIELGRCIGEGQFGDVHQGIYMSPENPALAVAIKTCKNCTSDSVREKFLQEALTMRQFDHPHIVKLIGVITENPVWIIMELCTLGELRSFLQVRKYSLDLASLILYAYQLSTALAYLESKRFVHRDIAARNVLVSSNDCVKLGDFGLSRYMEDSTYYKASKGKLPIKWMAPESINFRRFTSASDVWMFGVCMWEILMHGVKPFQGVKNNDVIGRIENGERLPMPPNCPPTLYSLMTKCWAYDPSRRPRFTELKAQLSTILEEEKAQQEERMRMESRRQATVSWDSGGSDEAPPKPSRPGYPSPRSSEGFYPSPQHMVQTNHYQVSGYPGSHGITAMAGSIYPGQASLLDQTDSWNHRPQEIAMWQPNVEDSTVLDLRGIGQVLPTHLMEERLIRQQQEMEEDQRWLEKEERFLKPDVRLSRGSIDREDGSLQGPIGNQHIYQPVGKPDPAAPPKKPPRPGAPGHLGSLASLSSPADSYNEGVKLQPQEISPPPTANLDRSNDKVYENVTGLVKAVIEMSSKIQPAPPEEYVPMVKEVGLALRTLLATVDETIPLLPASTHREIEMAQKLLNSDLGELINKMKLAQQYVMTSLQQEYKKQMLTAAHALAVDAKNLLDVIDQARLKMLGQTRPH

[4] = system: Fibrinogen (Alexa647-labelled); assay: Alexa647-fibrinogen binding to printed small molecules – biochemical, small-molecule microarray, 635/667 nm fluorescence, artefact control for SMM control-protein annotation, profiling panel (AID 1131); details: fibrinogen-A647 binding fluorescence, higher = more signal;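 also: z-score merges 667 nm fluorescence with per-spot signal-to-noise over triplicate slides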
[5] = molecular target: Follistatin (Homo sapiens) (UniProt P19883); assay: FST protein binding to printed compounds – biochemical, small-molecule microarray, 635/667 nm fluorescence, primary screen (AID 1132); details: 635 nm fluorescence, higher = more signal
Sequence of Follistatin (Homo sapiens) (P19883 whole entry, looked up): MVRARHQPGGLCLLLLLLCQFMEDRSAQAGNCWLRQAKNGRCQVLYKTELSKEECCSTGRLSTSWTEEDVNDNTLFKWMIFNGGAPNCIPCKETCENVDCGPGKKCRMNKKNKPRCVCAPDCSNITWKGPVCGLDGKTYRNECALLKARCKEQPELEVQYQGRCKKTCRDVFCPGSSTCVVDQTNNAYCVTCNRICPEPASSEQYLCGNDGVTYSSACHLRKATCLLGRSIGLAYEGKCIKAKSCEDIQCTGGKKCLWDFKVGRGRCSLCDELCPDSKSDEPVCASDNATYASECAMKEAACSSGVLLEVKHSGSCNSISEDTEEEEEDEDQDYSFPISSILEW

[6] = molecular target: Fibroblast growth factor 2 (Homo sapiens) (UniProt P09038); assay: basic fibroblast growth factor binding to printed compounds – biochemical, small-molecule microarray, 635/667 nm fluorescence, primary screen (AID 1133); details: FGF2, fluorescence 635/667, higher = more signal
Sequence of Fibroblast growth factor 2 (Homo sapiens) (P09038 whole entry, looked up): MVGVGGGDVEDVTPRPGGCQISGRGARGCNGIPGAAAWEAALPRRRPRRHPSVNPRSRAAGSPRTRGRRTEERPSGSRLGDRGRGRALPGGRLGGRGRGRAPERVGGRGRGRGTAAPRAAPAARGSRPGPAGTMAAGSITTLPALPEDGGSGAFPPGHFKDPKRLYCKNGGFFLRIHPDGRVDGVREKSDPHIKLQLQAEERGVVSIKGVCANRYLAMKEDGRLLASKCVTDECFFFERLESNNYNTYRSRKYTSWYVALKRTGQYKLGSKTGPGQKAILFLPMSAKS

[7] = JC-1 mitochondrial potential readout, lung cancer cells – cell-based, A549, JC-1 fluorescence, basal, 24 h, 100 nL, profiling panel (AID 1138); details: higher = more signal;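 also: A549 lung adenocarcinoma cells under basal conditions with no added stimulus; test concentration not given here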
Lefty1 = Lefty1 protein binding to printed compounds – biochemical, small-molecule microarray, 635/667 nm fluorescence, primary screen (AID 1139); details: fluorescence 635/667, higher = more signal
[8] = system: wheat germ agglutinin (Triticum aestivum), Alexa647-labelled; assay: Alexa647-WGA lectin binding to printed small molecules – biochemical, small-molecule microarray, 635/667 nm fluorescence, artefact control for SMM control-protein annotation, profiling panel (AID 1140); details: WGA-A647 binding, 635 nm fluorescence, higher = more signal;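 also: score merges 667 nm feature emission with signal to noise over triplicate slides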
[9] = molecular target: Luciferin 4-monooxygenase (Photinus pyralis) (UniProt P08659); assay: inhibition of purified Photinus pyralis luciferase – biochemical, luminescence, purified enzyme, 2006 set, primary screen (AID 1141); details: purified firefly luciferase, SteadyGlo luminescence, 30 min; higher = more signal, called active from +8 up or from −8 down;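 also: cell-free assay with purified firefly luciferase at 100 ng per well in PBS; test concentration not given here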
Sequence of Luciferin 4-monooxygenase (Photinus pyralis) (P08659 whole entry, looked up): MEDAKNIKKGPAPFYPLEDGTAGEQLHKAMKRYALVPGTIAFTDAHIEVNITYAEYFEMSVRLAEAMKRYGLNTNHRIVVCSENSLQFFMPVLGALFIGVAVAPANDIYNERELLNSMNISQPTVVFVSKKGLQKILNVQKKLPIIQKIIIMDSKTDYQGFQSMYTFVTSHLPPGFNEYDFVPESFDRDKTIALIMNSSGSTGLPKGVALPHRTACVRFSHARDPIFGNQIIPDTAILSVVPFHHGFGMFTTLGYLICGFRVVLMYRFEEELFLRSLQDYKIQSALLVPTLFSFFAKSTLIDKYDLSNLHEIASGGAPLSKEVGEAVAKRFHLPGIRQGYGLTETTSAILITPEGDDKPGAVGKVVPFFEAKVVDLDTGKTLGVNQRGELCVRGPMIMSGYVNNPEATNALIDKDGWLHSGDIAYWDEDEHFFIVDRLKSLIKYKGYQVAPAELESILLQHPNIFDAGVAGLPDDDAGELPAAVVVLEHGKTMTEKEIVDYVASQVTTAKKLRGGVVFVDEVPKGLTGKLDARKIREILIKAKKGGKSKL

SMILES | composite z-score [1] | composite z-score [2] | composite z-score [3] | composite z-score [4] | composite z-score [5] | composite z-score [6] | z-score [7] | composite z-score (Lefty1) | composite z-score [8] | z-score [9]
C=C(/C(=C/C[C@@H](OC(C)=O)c1ccccc1OCCO)c1cnc2ccccc2c1)C(C)C | 0.119 | -0.198 | 0.0328 | -0.571 | 1.17 | 1.48 | -0.111 | 1.58 | 1.05 | -0.557 (inactive)
C[C@H]1NC(=O)C([C@@H](C)OCc2ccccc2)NC(=O)[C@@]23C(=O)N[C@@H](Cc4ccccc4)C2[C@H](C)[C@@]2(C)O[C@H]2C3/C=C/CC/C=C/CNC1=O (stereo not given in full) | -0.342 | -0.413 | -0.305 | 0.42 | 0.607 | 0.588 | -0.198 | 0.331 | 0.384 | -0.749 (inactive)
O=C1C[C@@](C(=O)NCc2ccccc2)(c2ccc([N+](=O)[O-])cc2)[C@@H](c2ccc(CO)cc2I)N1C1CCCCC1 | 1.12 | 1.2 | 0.532 | 0.805 | 1.43 | 1.25 | -0.0219 | 0.721 | 0.411 | -1.2 (inactive)
CC(C)CCC[C@@H](C)[C@H]1CC[C@@]2(C)C3=C(CC[C@]12C)[C@@]1(C)CC[C@H](OC(=O)C(C)(C)C)C(C)(C)C1CC3 (stereo not given in full) | 0.43 | 0.586 | 0.0226 | 0.551 | 0.828 | 0.232 | 0.4 | 0.543 | 0.0969 | 0.159 (inactive)
CC(C)[Si](C#C[Si](C(C)C)(C(C)C)C(C)C)(O[C@H](C)c1cn(Cc2cccc(Cl)c2)nn1)C(C)C | 0.604 | 1.11 | 0.586 | 0.715 | 0.396 | 0.67 | 2.01 | 0.714 | 1.17 | -1.11 (inactive)
COCCCNC(=O)[C@@]1(Cc2ccccc2I)c2ccccc2C(=O)N(Cc2ccccc2Cl)[C@H]1c1ccc(CO)cc1 | 1.25 | 0.494 | 0.692 | 0.912 | 0.583 | -0.125 | 0.723 | 0.246 | 0.897 | 1.29 (inactive)
Cc1ccc(S[C@]2(C(=O)O)CC(=O)N(Cc3ccccc3C(F)(F)F)[C@@H]2c2ccc(CO)cc2)cc1 | -0.916 | -0.543 | 0.0068 | -0.772 | -0.238 | -1.18 | 0.391 | -1.27 | -0.475 | 0.989 (inactive)
[N-]=[N+]=NCc1ccccc1C[C@]1(C(=O)NCCN2CCOCC2)COC(c2ccc(OCCCO)cc2)=N1 | 0.293 | 1.24 | 0.815 | 1.02 | 0.953 | 0.152 | 1.88 | 0.346 | 0.783 | -0.851 (inactive)
NC(=O)NCC#Cc1ccc2c(c1)[C@]1(C(=O)N2)[C@H](c2ccc(OCCO)cc2)N2[C@H](c3ccccc3)[C@H](c3ccccc3)OC(=O)[C@H]2[C@@H]1C(=O)N1CCN(c2ncccn2)CC1 | -0.192 | 0.973 | 0.0718 | 0.879 | 1.34 | 0.502 | -1.1 | 1.08 | 0.444 | -1.33 (inactive)
O=C1c2ccccc2[C@](Cc2ccccc2I)(C(=O)NC2CC2)[C@H](c2ccc(CO)cc2)N1Cc1ccccc1Cl | 1.07 | 1.17 | 0.344 | 0.0468 | 1.23 | 1.6 | 0.756 | 0.0036 | 0.86 | -0.0487 (inactive)
Cc1ccccc1C(O)C1C=CC2C(=O)N(Cc3ccccc3)C(=O)C2N1n1cnnc1 (stereo not given) | 1.54 | 1.05 | -0.0602 | 1.02 | 1.07 | 0.188 | -0.478 | 0.694 | 0.429 | 1.39 (inactive)
CCCC[C@@H](O)C1=C(COc2ccccc2)Cn2c(=O)n(-c3ccccc3)c(=O)n2[C@H]1CO | -0.265 | -0.476 | -0.103 | 0.729 | -0.28 | -0.242 | 0.363 | -0.193 | 0.31 | -1.79 (inactive)
CCOC(=O)C1=CC[C@@H](c2cccc(Br)c2)N(S(=O)(=O)c2ccc(C)cc2)[C@H]1c1ccc([N+](=O)[O-])cc1 | 0.822 | 1.22 | 0.359 | 1.01 | 0.782 | 0.873 | 1.99 | 0.726 | 0.743 | 1.96 (inactive)
COC(=O)[C@@]1(Cc2ccc(F)cc2)[C@H]2c3cc(C(=O)N(C)C)n(Cc4ccc(C)c(F)c4F)c3C[C@H]2CN1C(=O)c1ccccc1 | 2.08 | 0.864 | 0.454 | 0.743 | 0.0662 | -0.769 | 1.33 | -0.413 | 0.854 | 0.0883 (inactive)
C=CCN1C(=O)[C@@]2(O[C@@H](CCn3cc([C@H](O)c4ccccc4)nn3)[C@H]([Si](C)(C)c3ccc(OC)cc3)[C@H]2C)c2cc(NC(=O)c3ccc(OC)cc3)ccc21 | 0.623 | 0.931 | 0.386 | 0.0475 | 0.987 | 0.518 | 0.763 | 0.628 | -0.191 | 0.427 (inactive)
CC(C)(C)OC(=O)CC[C@@]1(C(=O)N2CCCCC2)N=C(c2ccc(OCCCO)cc2)O[C@@H]1c1ccccc1N=[N+]=[N-] | 2.83 | 1.27 | 1.7 | 0.99 | 1.26 | 0.722 | 1.95 | 0.0141 | 1.25 | -11.7 (active)
CO[C@H]1O[C@H](CO)[C@@H](OC(=O)c2ccc(Br)cc2)[C@@H]2OC(=O)[C@H](Cc3cccc(Br)c3)C/C=C/C[C@@H](Cc3cccc(Br)c3)C(=O)O[C@@H]12 | 1.58 | 1.05 | 0.214 | 0.647 | 1.02 | 0.897 | 1.02 | 0.442 | 0.31 | 0.0021 (inactive)
C/C=C/[C@@H](CCn1cc([C@H](O)c2ccccc2)nn1)[Si](C)(C)c1ccc(OC)cc1 | 0.0974 | -0.253 | 0.0213 | -0.267 | -0.673 | -0.62 | 0.947 | -0.337 | 0.418 | 0.273 (inactive)
[N-]=[N+]=NCc1ccccc1[C@H]1OC(c2ccc(OCCCO)cc2)=N[C@@]1(Cc1ccccc1N=[N+]=[N-])C(=O)NCCN1CCOCC1 | 2.01 | 1.27 | 0.387 | 0.981 | 1.27 | 0.939 | 1.57 | 0.631 | 1.2 | -2.69 (inactive)
CC1CC/C=C\[C@H]2OC34C=CCN(Cc5ccccc5)C(=O)[C@H]3N(CCO)C(=O)[C@@H]4C2C(=O)O1 (stereo not given in full) | 0.364 | 0.324 | -0.106 | -0.785 | -0.418 | -0.43 | -0.322 | -0.592 | -0.162 | -0.573 (inactive)
CCCC=C(CCC)[C@@H](NS(=O)(=O)c1ccccc1)c1ccc(C(F)(F)F)cc1 | 0.438 | 1.21 | 1.03 | 0.979 | 0.831 | -0.0779 | -1.64 | 0.219 | 0.72 | 2.08 (inactive)
CN1C(=O)C2C=CC(C(O)C3CCCCC3)N(N(c3ccccc3)c3ccccc3)C2C1=O (stereo not given) | -0.392 | -1.14 | 0.0064 | -0.702 | -0.885 | -0.732 | 0.131 | -1.6 | 0.517 | 0.135 (inactive)
CC1(C)[C@@H]2CC(C(O)C3C=CC4C(=O)N(c5ccccc5)C(=O)C4N3Nc3ccccc3F)=C[C@@H]1C2 (stereo not given in full) | 1.41 | 1.2 | 0.218 | 0.938 | 0.876 | 1.26 | -0.136 | 0.655 | 0.392 | 0.905 (inactive)
COCCOC(=O)N1C(=O)[C@@]2(c3cc(C#CCCO)ccc31)[C@H](C(=O)NC[C@H](O)c1ccccc1)[C@H]1C(=O)O[C@H](c3ccccc3)[C@H](c3ccccc3)N1[C@@H]2c1ccccc1OCCO | -0.338 | 1.23 | 1.07 | 0.59 | 1.28 | 1.42 | 0.358 | 1.35 | 1.07 | -1.02 (inactive)
COC(=O)[C@@]1(Cc2ccc(OC)cc2)[C@H]2c3cc(C(=O)N4CCCC4)n(Cc4ccc(C)o4)c3C[C@H]2CN1C(=O)c1ccccc1 | 0.849 | 1.2 | -0.0727 | -0.369 | 1.09 | -0.648 | -3.11 | -0.211 | 0.26 | -22.4 (active)
CCOC(=O)C[C@H]1[C@H](OC(=O)c2ccccc2-c2ccccc2)[C@@H](NC(=O)c2ccccc2)c2cc(OCCCO)ccc2N1C(=O)Cc1ccc(OC)cc1 | -0.277 | -0.64 | 0.0427 | 0.66 | -0.0263 | -0.188 | 0.322 | -0.018 | 0.564 | 0.897 (inactive)
O=C1NC(=O)C2C1C=CC(C(O)c1ccc3c(c1)OCO3)N2Nc1ccc(Cl)cc1Cl (stereo not given) | 1.24 | 0.453 | 0.822 | 0.0542 | 0.579 | -0.0317 | 0.512 | 0.194 | 0.698 | -0.109 (inactive)
O=C1O[C@@H](c2ccccc2)[C@@H](c2ccccc2)N2[C@@H](c3ccc(O)cc3)[C@]3(C(=O)Nc4ccc(C#CC5=CCCCC5)cc43)[C@@H](C(=O)Nc3nc4ccccc4s3)[C@H]12 | 1.15 | 1.22 | 0.32 | 0.852 | 1.25 | 1.35 | -1.8 | 1.54 | 1.32 | -1.34 (inactive)
